This assay has as its target AMP-activated protein kinase, AMPK (Homo sapiens) (UniProt P54646+O43741+P54619+Q9UGJ0+Q9Y478+Q13131+Q9UGI9). Nature of the assay: AMP-dependent Kinase enzyme assay. An in vitro enzyme assay that detects ADP turnover that is directly proportional to AMPK activity. This uses naive AMPK that is activated during the assay with MK-8722. Format: functional. Details: scale not given: direction of the effect not stated beside the values. The conditions noted are these: 30 µM.
As to `CCc1cnc(CN(C(C)=O)C2CCN(CCc3cnn(C)c3)C2)o1` (stereo not given), the Percent Effect was -1.21%. In the case of `CC(C)c1nnc2n1CC(CNCc1ccncc1)CC2` (stereo not given), the Percent Effect is -5.62%. Next, `O=S(=O)(Cc1ccccc1F)NCCN1CCOCC1`: -0.989%. For the molecule `COc1cc(C(=O)N2CCC(c3n[nH]c(C4CC4)n3)CC2)ccc1C`, the Percent Effect is 6.11%.

As to `CC(C)(C)C(=O)NS(=O)(=O)c1ccc(C#N)cc1C(F)(F)F`, the Percent Effect is -4.85%. Next, `O=C(N1CCCO1)[C@@]12CCO[C@@H]1CCN(C1CCCCC1)C2`: -8.58%. For `O=C(c1ccccc1-n1cccn1)N1CCCN(c2cccnn2)CC1`, the Percent Effect was 5.31%.

Turning to `Cc1cc(C)n(CC2CCCN2C(=O)c2cnn(C)c2C2CC2)n1` (stereo not given), the Percent Effect is 11.2%.

With `CCC(C)(NCC(=O)Nc1nc(C)cs1)c1nc(C)cs1` (stereo not given), the Percent Effect is -10.8%. With `CCOc1nnc(CN2CCC(N(C)Cc3noc(C)n3)C2)s1` (stereo not given), the Percent Effect was -4.92%. Turning to `Cc1ccc(=O)n(CC2(O)CCN(Cc3cnc(C)nc3)CC2)n1`, the Percent Effect is 4.75%.

As for `O=C(Cn1c(=O)n(Cc2ccco2)c2ncccc21)Nc1ccccn1`, the Percent Effect worked out at 4.77%.

Consider `COc1cccc(N2CCN(CC(O)c3cc(C)sc3C)CC2)c1` (stereo not given), for which the Percent Effect was found to be 6.95%.

Consider `CCOCC(=O)NC1(c2cccc(Br)c2)CC1`, for which the Percent Effect was found to be 0.838%. Turning to `CCc1noc(C(C)N(C)CC(=O)Nc2ccc(C)cc2)n1` (stereo not given), the Percent Effect was determined as 2.85%. In the case of `CCn1cnnc1CNC(=O)c1cc(Cl)ccc1OC`, the Percent Effect was found to be 8.8%.

With `CCc1nc(CNC(=O)Nc2ccc(C(=O)NC)cc2C)cs1`, the Percent Effect is -2.78%. In the case of `O=C(CCc1cccs1)N1CCC(Nc2cccnn2)CC1`, the Percent Effect is -9.73%.

With `COCC(=O)N1CCCC1c1cc(Nc2nnc(C)s2)nc(C)n1` (stereo not given), the Percent Effect is -6.16%.

For the molecule `CCn1ccnc1CN1C[C@@H](CN2CCCC2)[C@@H](CO)C1`, the Percent Effect was -3.35%.

The values above are taken from ChEMBL document CHEMBL3988442, “University of Dundee, Small-Polar-MMV Screening Library” (2021).
